# Assay results reported in the supplement of paper PMC10338343.
# ± gives the standard deviation.
# Assays:
# [1] = system: MILI (PIWIL2) piRISC loaded with piRNA #1 (26 nt); assay: pre-steady-state target cleavage rate (min^-1); guide: piRNA #1 5'p-UGAGGUAGUAGGUUGUAUAGUAUCCA; higher = faster piRNA-guided slicing of the target; settings: auxiliary factor: 500 nM mouse GTSF1
# In short: (§1)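 Active affinity-purified piRISC (1 nM) loaded with one synthetic guide was mixed with a transcribed, DNA-blocked target RNA library (0.1 nM), with or without 500 nM GTSF1 partner protein, in HEPES–potassium acetate buffer at 33 °C for 0–8 or 0–960 min. Uncleaved targets were sequenced, normalised to depth and to weakly complementary targets, and pooled across three trials, with k3 capped at 0.0001 min^-1. The pre-steady-state cleavage rate was determined with a burst-and-steady-state fit.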
# [2] = system: EfPiwi piRISC loaded with piRNA #1 (26 nt); assay: pre-steady-state target cleavage rate (min^-1); auxiliary factor: 500 nM Ephydatia muelleri Gtsf1; guide: piRNA #1 5'p-UGAGGUAGUAGGUUGUAUAGUAUCCA; higher = faster piRNA-guided slicing of the target
# In short: as §1
# [3] = system: MILI (PIWIL2) piRISC loaded with L1MC piRNA (26 nt); assay: pre-steady-state target cleavage rate (min^-1); guide: L1MC piRNA 5'p-UAACUAAAUACUAUGCAAGCUGUAGG; higher = faster piRNA-guided slicing of the target
# In short: as §1
# [4] = system: EfPiwi piRISC loaded with L1MC piRNA (26 nt); assay: pre-steady-state target cleavage rate (min^-1); auxiliary factor: none (no Gtsf1); guide: L1MC piRNA 5'p-UAACUAAAUACUAUGCAAGCUGUAGG; MIWI and MILI are mouse PIWI proteins and EfPiwi is from a freshwater sponge; tags in brackets are library labels; higher = faster piRNA-guided slicing of the target
# In short: as §1
# [5] = auxiliary factor: 500 nM mouse GTSF1
# [6] = auxiliary factor: none (no GTSF1)
sequence,measurement,setting,value
GGAGACCACUACUAUACAACCUACUACCUCA,pre-steady-state target cleavage rate,[1],0.149 ± 0.016
same,pre-steady-state target cleavage rate,[2],0.0313 ± 0.014
UCCUGGAUGUCGAUGCAUAGUAUUCAGUUA,pre-steady-state target cleavage rate,[3]; [5],0.0263 ± 0.0083
same,pre-steady-state target cleavage rate,[4],< 0.0001
UCCUGGAACAGCUUGCAUAGUAUUAACAAA,pre-steady-state target cleavage rate,[3]; [5],0.104 ± 0.029
same,pre-steady-state target cleavage rate,[4],< 0.0001
UCCUGGAUGUCGAUGCACAGUAUUUAGUUA,pre-steady-state target cleavage rate,[3]; [5],0.0311 ± 0.0057
same,pre-steady-state target cleavage rate,[3]; [6],0.00443 ± 0.0024
same,pre-steady-state target cleavage rate,[4],< 0.0001
UCCUGGAUGUCGAACGUAAGUAUUUAGUCA,pre-steady-state target cleavage rate,[4],< 0.0001
UCCUGGAUGUCGAACGAGUAGUAUUUAGUUA,pre-steady-state target cleavage rate,[3]; [6],< 0.0001
same,pre-steady-state target cleavage rate,[4],< 0.0001
UCCUGGAUGUCGAACCUAUGUAUUUAGUUA,pre-steady-state target cleavage rate,[4],< 0.0001
UCCUGGAUGUCGUUGCAUAGUAUUUAUUA,pre-steady-state target cleavage rate,[4],< 0.0001
UCCUGGAUCAGCUUGCAUAGUAUUUACUUA,pre-steady-state target cleavage rate,[3]; [5],0.0636 ± 0.008
same,pre-steady-state target cleavage rate,[3]; [6],0.00403 ± 0.0024
same,pre-steady-state target cleavage rate,[4],< 0.0001
UCCUGGAUGUCGAACGUUACUAUUAAGUUA,pre-steady-state target cleavage rate,[3]; [6],< 0.0001
same,pre-steady-state target cleavage rate,[4],< 0.0001
UCCUGGAUGUCGAACGUAAGAAUUUAGUAA,pre-steady-state target cleavage rate,[4],< 0.0001
UCCUGGAUGUCGAACGUAUCUAUCUUAGUUA,pre-steady-state target cleavage rate,[4],< 0.0001
UCCUGGAUGUCGUUGCAUAGUAUAAUGUUA,pre-steady-state target cleavage rate,[3]; [5],0.0201 ± 0.011
same,pre-steady-state target cleavage rate,[4],< 0.0001
UCCUCCUACAGCUUGCAUAGAAUUUUCAAA,pre-steady-state target cleavage rate,[3]; [5],0.0466 ± 0.015
same,pre-steady-state target cleavage rate,[4],< 0.0001
UCCUGGAUGUCGAACGUAUGUAUUUAGUAA,pre-steady-state target cleavage rate,[3]; [6],< 0.0001
same,pre-steady-state target cleavage rate,[4],< 0.0001
UCCUGGAUGUCCAUGCAUAGUAUAUAGUUA,pre-steady-state target cleavage rate,[3]; [5],0.0181 ± 0.0064
same,pre-steady-state target cleavage rate,[3]; [6],0.00373 ± 0.0026
same,pre-steady-state target cleavage rate,[4],< 0.0001
UCCUGGAUGAGCUUGCAUCAGUAUUUAGUUA,pre-steady-state target cleavage rate,[4],< 0.0001
UCCUGGAUGUCGAUGGAUAGAAUUUAGUUA,pre-steady-state target cleavage rate,[4],< 0.0001
UCCUGGAUCAGGAAGCAUAGUAUUUAGAAA,pre-steady-state target cleavage rate,[3]; [5],0.0247 ± 0.0063
same,pre-steady-state target cleavage rate,[4],< 0.0001
UCCUGGAUGUCGAACGAAGUAUUUAGUUA,pre-steady-state target cleavage rate,[4],< 0.0001
UCCUGCUACAGCUUGGUAAGUAUUUAGAAA,pre-steady-state target cleavage rate,[3]; [5],0.0107 ± 0.0045
same,pre-steady-state target cleavage rate,[4],< 0.0001
UCCUGGAUGUCGAUGCAUAGUAUUUACAAA,pre-steady-state target cleavage rate,[3]; [5],0.0066 ± 0.0042
same,pre-steady-state target cleavage rate,[4],< 0.0001
UCCUGGAUGUCGAUGCAUAGUAUUAUGUUA,pre-steady-state target cleavage rate,[3]; [5],0.0412 ± 0.011
same,pre-steady-state target cleavage rate,[4],< 0.0001
UCCUGGAUGUCGAAGCAUAGUAUUUAGUGA,pre-steady-state target cleavage rate,[3]; [5],0.0495 ± 0.015
same,pre-steady-state target cleavage rate,[3]; [6],0.00324 ± 0.0026
same,pre-steady-state target cleavage rate,[4],< 0.0001
UCCUGGAUGUCCUUGCAUAAGUAUUUAGUUA,pre-steady-state target cleavage rate,[4],< 0.0001
UCCUGGAUGUCGAAGCAUAGUUUUUAGUUA,pre-steady-state target cleavage rate,[3]; [5],0.00892 ± 0.0039
same,pre-steady-state target cleavage rate,[3]; [6],0.00397 ± 0.0017
same,pre-steady-state target cleavage rate,[4],< 0.0001
UCCUGGAUGUCGUUGCAUAGUUUUAGUUA,pre-steady-state target cleavage rate,[4],< 0.0001
UCCUGGAUGUGCAUGCAUAGUAUUUACUUA,pre-steady-state target cleavage rate,[3]; [5],0.065 ± 0.018
same,pre-steady-state target cleavage rate,[3]; [6],0.00616 ± 0.0026
same,pre-steady-state target cleavage rate,[4],< 0.0001
UCCUGGAUGUCGAACGUUAGUAAUUAGUAA,pre-steady-state target cleavage rate,[4],< 0.0001
UCCUGGAUGUCGUUGCAUAGUAUUUAGCUA,pre-steady-state target cleavage rate,[4],< 0.0001
UCCUGGAUGUCCAUGCAUAGUAUUAAGUUA,pre-steady-state target cleavage rate,[3]; [5],0.0665 ± 0.018
same,pre-steady-state target cleavage rate,[4],< 0.0001
UCCUGGAUCAGCAACCAUAGUAUUUUCAAA,pre-steady-state target cleavage rate,[3]; [6],< 0.0001
same,pre-steady-state target cleavage rate,[4],< 0.0001
UCCUGGUACAGCUUGCAUAGAAUUUACUUA,pre-steady-state target cleavage rate,[3]; [5],0.0206 ± 0.011
same,pre-steady-state target cleavage rate,[4],< 0.0001
UCCUGGAUCAGGUUGCAUAGUAUUUUCAAA,pre-steady-state target cleavage rate,[3]; [5],0.07 ± 0.023
same,pre-steady-state target cleavage rate,[4],< 0.0001
